In PubChem BioAssay AID1159580 (chemical genetic matrix, 2015):
Values joined by “and” are separate entries in the source; they are usually repeats but may differ in a detail not shown here. Identical values can stand only once. Screen size: about 5,500 compounds; about 2,000 (36%) were called active. Not shown: some 18% with an inconclusive outcome. Rule as the data show it: active = normalized growth mostly below about 0.91 (no sharp cut-off); inconclusive = no clear call, values can overlap the other calls; inactive = mostly above about 0.92. This is one part of the list.

Assay: chemical genetic growth profiling, strain panel (AID 1159580);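 also: tested at 20 µM; growth read once vehicle control cultures reached saturation at 30 °C; 1 = growth at the plate median or of vehicle wells; lower values mean less growth of the strain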
Details: S. cerevisiae deletion strains, growth OD

Measured: normalized growth

O=c1ccc2ccccc2o1
inactive: locus YAL013W, strain DEP1, hits give low values 1.02 | locus YAL021C, strain ccr4, hits give low values 1.01 | locus YAL026C, strain drs2, hits give low values 0.993 | locus YAL030W, strain snc1, hits give low values 0.99 | locus YBL061C, strain skt5, hits give low values 0.988 | locus YBR009C, strain hhf1, hits give low values 0.939 | locus YBR021W, strain FUR4, hits give low values 1 | locus YBR023C, strain chs3, hits give low values 0.996 | locus YBR171W, strain sec66, hits give low values 0.974 | locus YBR229C, strain ROT2, hits give low values 1.02 | locus YBR231C, strain swc5, hits give low values 0.964 | locus YBR279W, strain paf1, hits give low values 0.999 | locus YCL011C, strain gbp2, hits give low values 0.993 | locus YCL016C, strain dcc1, hits give low values 1.03 | locus YCL029C, strain bik1, hits give low values 0.992 | locus YCL069W, strain vba3, hits give low values 0.98 | locus YCR088W, strain abp1, hits give low values 0.982 | locus YDL005C, strain med2, hits give low values 0.976 | locus YDL035C, strain GPR1, hits give low values 1.01 | locus YDL040C, strain nat1, hits give low values 0.984 | locus YDL074C, strain BRE1, hits give low values 1.01 | locus YDL101C, strain DUN1, hits give low values 1.03 | locus YDL134C, strain PPH21, hits give low values 1.03 | locus YDL185W, strain tfp1, hits give low values 0.982 | locus YDL192W, strain arf1, hits give low values 0.988 | locus YDR001C, strain nth1, hits give low values 0.978 | locus YDR069C, strain doa4, hits give low values 0.987 | locus YDR101C, strain arx1, hits give low values 0.968 | locus YDR137W, strain rgp1, hits give low values 0.968 | locus YDR150W, strain NUM1, hits give low values 1 | locus YDR159W, strain sac3, hits give low values 0.945 | locus YDR162C, strain NBP2, hits give low values 1.04 | locus YDR195W, strain ref2 0.991 | locus YDR297W, strain sur2, hits give low values 0.973 | locus YDR318W, strain mcm21, hits give low values 1.01 | locus YDR334W, strain swr1, hits give low values 0.926 | locus YDR335W, strain msn5, hits give low values 0.985 | locus YDR388W, hits give low values 0.988 | locus YDR392W, strain spt3, hits give low values 0.956 | locus YDR502C, strain sam2, hits give low values 0.963 | locus YEL003W, strain gim4, hits give low values 0.957 | locus YEL037C, strain rad23, hits give low values 0.977 | locus YEL061C, strain CIN8 (second series), hits give low values 0.954 | locus YEL061C, strain CIN8, hits give low values 1.01 | locus YER015W, strain faa2, hits give low values 0.991 | locus YER016W, strain bim1, hits give low values 0.986 | locus YER110C, hits give low values 0.989 | locus YER111C, strain swi4, hits give low values 0.982 | locus YER155C, strain BEM2 (second series), hits give low values 0.937 | locus YER155C, strain BEM2, hits give low values 1.02 | locus YER167W, strain BCK2, hits give low values 1.02 | locus YFR010W, strain ubp6, hits give low values 0.93 | locus YGL078C, strain dbp3, hits give low values 0.992 | locus YGL086W, strain mad1, hits give low values 0.981 | locus YGL167C, strain pmr1, hits give low values 0.972 | locus YGL173C, strain kem1, hits give low values 0.973 | locus YGL227W, strain vid30, hits give low values 0.969 | locus YGL240W, strain doc1, hits give low values 0.958 | locus YGL248W, strain PDE1, hits give low values 1.04 | locus YGL253W, strain hxk2, hits give low values 1.01 | locus YGR135W, strain pre9, hits give low values 0.988 | locus YGR252W, strain gcn5, hits give low values 1.02 | locus YHR013C, strain ard1, hits give low values 1.05 | locus YHR027C, strain rpn1, hits give low values 0.975 | locus YHR030C, strain SLT2, hits give low values 1.02 and 0.992 | locus YHR079C, strain IRE1 (second series), hits give low values 0.999 | locus YHR079C, strain IRE1, hits give low values 0.957 | locus YHR094C, strain hxt1, hits give low values 0.989 | locus YHR129C, strain ARP1, hits give low values 1.02 | locus YHR142W, strain chs7, hits give low values 1.03 | locus YHR200W, strain rpn10, hits give low values 0.978 | locus YIL066C, strain RNR3, hits give low values 1.02 | locus YIL073C, strain SPO22, hits give low values 0.985 | locus YIL125W, strain kgd1, hits give low values 1.01 | locus YIR030C, strain dcg1, hits give low values 0.992 | locus YJL092W, strain hpr5, hits give low values 0.996 | locus YJL095W, strain BCK1 (second series), hits give low values 0.978 | locus YJL095W, strain BCK1, hits give low values 1.06 and 0.982 | locus YJL115W, strain asf1, hits give low values 0.972 | locus YJL129C, strain trk1, hits give low values 0.985 | locus YJL134W, strain LCB3, hits give low values 1.01 | locus YJL154C, strain vps35, hits give low values 0.978 | locus YJL164C, strain tpk1, hits give low values 0.977 | locus YJL166W, strain qcr8, hits give low values 0.956 | locus YJL168C, strain set2, hits give low values 0.995 | locus YJL187C, strain SWE1 (second series), hits give low values 1.02 | locus YJL187C, strain SWE1, hits give low values 0.982 | locus YJR043C, strain POL32, hits give low values 1.02 | locus YJR066W, strain TOR1, hits give low values 0.945 | locus YKL009W, strain mrt4, hits give low values 1.12 | locus YKL068W, hits give low values 1.01 | locus YKL085W, strain MDH1 (second series), hits give low values 1.01 | locus YKL085W, strain MDH1, hits give low values 1.01 | locus YKL160W, strain elf1, hits give low values 1.02 | locus YKL190W, strain CNB1, hits give low values 1.02 | locus YKR001C, strain vps1, hits give low values 0.979 | locus YKR026C, strain gcn3, hits give low values 0.972 | locus YKR091W, strain srl3, hits give low values 0.983 | locus YLL001W, strain dnm1, hits give low values 0.981 | locus YLL026W, hits give low values 0.99 | locus YLL041C, strain sdh2, hits give low values 0.998 | locus YLR027C, strain aat2, hits give low values 0.993 | locus YLR039C, strain RIC1, hits give low values 1.03 | locus YLR058C, strain SHM2, hits give low values 1.03 | locus YLR102C, strain apc9, hits give low values 0.987 | locus YLR113W, strain HOG1, hits give low values 0.999 | locus YLR221C, strain rsa3, hits give low values 0.952 | locus YLR258W, strain gsy2, hits give low values 1.01 | locus YLR262C, strain YPT6 (second series), hits give low values 0.965 | locus YLR262C, strain YPT6, hits give low values 1.03 | locus YLR268W, strain sec22, hits give low values 0.961 | locus YLR320W, strain mms22, hits give low values 0.951 | locus YLR330W, strain CHS5, hits give low values 1.03 | locus YLR342W, strain FKS1 (second series), hits give low values 1.01 | locus YLR342W, strain FKS1, hits give low values 1 | locus YLR357W, strain rsc2, hits give low values 1.04 | locus YLR370C, strain arc18, hits give low values 1 | locus YLR371W, strain rom2, hits give low values 0.976 | locus YLR384C, strain iki3, hits give low values 0.992 | locus YLR418C, strain cdc73, hits give low values 1.03 | locus YML016C, strain PPZ1, hits give low values 1.02 | locus YML032C, strain rad52, hits give low values 0.999 | locus YML120C, strain ndi1, hits give low values 0.95 | locus YML124C, strain tub3, hits give low values 0.994 | locus YMR058W, strain fet3, hits give low values 0.983 | locus YMR078C, strain ctf18, hits give low values 0.989 | locus YMR125W, strain sto1, hits give low values 0.998 | locus YMR129W, hits give low values 0.989 | locus YMR205C, strain PFK2, hits give low values 0.955 | locus YMR223W, strain ubp8, hits give low values 1.04 | locus YMR231W, strain pep5, hits give low values 0.971 | locus YMR307W, strain GAS1, hits give low values 1.06 | locus YNL067W, strain RPL9B, hits give low values 1.02 | locus YNL071W, strain lat1, hits give low values 0.958 | locus YNL183C, strain NPR1, hits give low values 0.949 | locus YNL209W, strain ssb2, hits give low values 0.978 | locus YNL233W, strain BNI4, hits give low values 1.02 | locus YNL248C, strain rpa49, hits give low values 0.995 | locus YNL250W, strain rad50, hits give low values 1.01 | locus YNL271C, strain bni1, hits give low values 0.993 | locus YNL298W, strain CLA4, hits give low values 0.993 | locus YNL307C, strain MCK1, hits give low values 0.997 | locus YNL322C, strain KRE1 (second series), hits give low values 0.98 | locus YNL322C, strain KRE1, hits give low values 1.02 | locus YNR049C, strain mso1, hits give low values 0.993 | locus YNR052C, strain pop2, hits give low values 1.01 | locus YOL012C, strain htz1 1.37 | locus YOL147C, strain pex11, hits give low values 0.99 | locus YOR001W, strain rrp6, hits give low values 0.935 | locus YOR061W, strain CKA2, hits give low values 1.02 | locus YOR069W, strain VPS5, hits give low values 1.01 | locus YOR070C, strain gyp1, hits give low values 0.994 | locus YOR080W, strain dia2, hits give low values 0.981 | locus YOR083W, strain WHI5, hits give low values 0.972 | locus YOR106W, strain vam3, hits give low values 0.998 | locus YOR136W, strain idh2, hits give low values 0.982 | locus YOR144C, strain elg1, hits give low values 0.99 | locus YOR184W, strain ser1, hits give low values 0.985 | locus YOR231W, strain MKK1, hits give low values 0.988 | locus YOR265W, strain rbl2, hits give low values 0.987 | locus YOR270C, strain vph1, hits give low values 0.981 | locus YOR290C, strain snf2, hits give low values 1.01 | locus YOR316C, strain cot1, hits give low values 1 | locus YPL051W, strain arl3, hits give low values 1.03 | locus YPL055C, strain LGE1, hits give low values 1.02 | locus YPL078C, strain atp4, hits give low values 1.03 | locus YPL106C, strain sse1, hits give low values 0.988 | locus YPL240C, strain hsp82, hits give low values 0.983 | locus YPL256C, strain CLN2, hits give low values 1 | locus YPR119W, strain clb2, hits give low values 0.992 | locus YPR141C, strain kar3, hits give low values 0.999 | locus YPR163C, strain tif3, hits give low values 1 | locus YPR167C, strain met16, hits give low values 1.03 | strain wtn01, hits give low values 0.962
